# Results published in ChEMBL document CHEMBL1961873, “Compounds: GSK PKIS; Assays: Nanosyn kinase panel” (2012).
# Tests used:
# [1] = biological target: T1, Tyrosine-protein kinase ITK/TSK (Homo sapiens) (UniProt Q08881); conditions: at 1 µM;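 further: values are mean percent inhibition of ITK from the GSK PKIS screen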
# T1 sequence (whole entry): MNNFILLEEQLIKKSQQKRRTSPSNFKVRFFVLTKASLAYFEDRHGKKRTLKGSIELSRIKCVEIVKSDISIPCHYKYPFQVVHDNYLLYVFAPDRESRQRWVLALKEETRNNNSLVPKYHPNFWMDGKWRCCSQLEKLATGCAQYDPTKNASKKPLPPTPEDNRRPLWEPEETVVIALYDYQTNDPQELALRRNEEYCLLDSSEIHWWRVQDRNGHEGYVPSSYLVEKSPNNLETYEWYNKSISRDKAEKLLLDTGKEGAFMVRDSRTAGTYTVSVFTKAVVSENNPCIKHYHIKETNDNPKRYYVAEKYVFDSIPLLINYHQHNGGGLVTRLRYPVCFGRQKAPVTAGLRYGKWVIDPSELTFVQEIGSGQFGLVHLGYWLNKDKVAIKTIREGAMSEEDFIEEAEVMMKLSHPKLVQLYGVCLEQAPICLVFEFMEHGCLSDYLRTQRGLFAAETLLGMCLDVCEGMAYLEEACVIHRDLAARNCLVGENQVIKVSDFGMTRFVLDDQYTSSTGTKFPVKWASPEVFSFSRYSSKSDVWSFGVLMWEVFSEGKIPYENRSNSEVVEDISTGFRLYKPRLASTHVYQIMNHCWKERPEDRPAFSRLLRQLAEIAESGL
# [2] = biological target: Tyrosine-protein kinase JAK1 (Homo sapiens) (UniProt P23458); conditions: at 0.1 µM
# Chain of Tyrosine-protein kinase JAK1 (Homo sapiens) (P23458 whole entry): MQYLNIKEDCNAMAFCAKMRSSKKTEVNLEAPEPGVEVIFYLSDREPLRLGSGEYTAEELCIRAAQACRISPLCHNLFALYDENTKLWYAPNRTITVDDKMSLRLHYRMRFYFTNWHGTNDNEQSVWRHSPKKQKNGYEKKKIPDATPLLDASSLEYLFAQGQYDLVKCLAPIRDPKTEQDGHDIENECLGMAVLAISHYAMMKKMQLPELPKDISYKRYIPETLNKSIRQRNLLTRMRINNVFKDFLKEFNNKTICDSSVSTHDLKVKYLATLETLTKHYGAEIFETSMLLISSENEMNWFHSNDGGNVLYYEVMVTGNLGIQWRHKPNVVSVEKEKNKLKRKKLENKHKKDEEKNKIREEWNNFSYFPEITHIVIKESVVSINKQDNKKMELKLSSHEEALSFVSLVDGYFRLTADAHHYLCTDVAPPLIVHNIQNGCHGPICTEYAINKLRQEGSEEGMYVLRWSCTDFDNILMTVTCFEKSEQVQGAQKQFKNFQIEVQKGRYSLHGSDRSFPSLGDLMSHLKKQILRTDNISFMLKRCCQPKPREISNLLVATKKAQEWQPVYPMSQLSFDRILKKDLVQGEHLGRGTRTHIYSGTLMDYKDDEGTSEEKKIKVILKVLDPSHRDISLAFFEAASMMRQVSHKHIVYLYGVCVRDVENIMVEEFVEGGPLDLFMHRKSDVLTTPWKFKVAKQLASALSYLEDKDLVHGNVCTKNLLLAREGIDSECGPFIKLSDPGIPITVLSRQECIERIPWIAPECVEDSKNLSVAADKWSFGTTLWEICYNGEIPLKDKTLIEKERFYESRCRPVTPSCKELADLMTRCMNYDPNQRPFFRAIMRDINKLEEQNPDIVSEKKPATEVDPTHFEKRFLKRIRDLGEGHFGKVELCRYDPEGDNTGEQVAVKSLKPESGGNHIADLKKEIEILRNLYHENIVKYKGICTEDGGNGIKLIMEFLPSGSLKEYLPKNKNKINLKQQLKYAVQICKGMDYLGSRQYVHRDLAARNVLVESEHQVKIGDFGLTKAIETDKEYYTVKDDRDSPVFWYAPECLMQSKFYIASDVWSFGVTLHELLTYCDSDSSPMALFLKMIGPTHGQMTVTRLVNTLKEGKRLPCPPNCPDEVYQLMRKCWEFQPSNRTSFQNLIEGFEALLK
# [3] = biological target: Tyrosine-protein kinase JAK1 (Homo sapiens) (UniProt P23458); conditions: at 1 µM
# [4] = biological target: Tyrosine-protein kinase JAK2 (Homo sapiens) (UniProt O60674); conditions: at 0.1 µM
# Chain of Tyrosine-protein kinase JAK2 (Homo sapiens) (O60674 whole entry): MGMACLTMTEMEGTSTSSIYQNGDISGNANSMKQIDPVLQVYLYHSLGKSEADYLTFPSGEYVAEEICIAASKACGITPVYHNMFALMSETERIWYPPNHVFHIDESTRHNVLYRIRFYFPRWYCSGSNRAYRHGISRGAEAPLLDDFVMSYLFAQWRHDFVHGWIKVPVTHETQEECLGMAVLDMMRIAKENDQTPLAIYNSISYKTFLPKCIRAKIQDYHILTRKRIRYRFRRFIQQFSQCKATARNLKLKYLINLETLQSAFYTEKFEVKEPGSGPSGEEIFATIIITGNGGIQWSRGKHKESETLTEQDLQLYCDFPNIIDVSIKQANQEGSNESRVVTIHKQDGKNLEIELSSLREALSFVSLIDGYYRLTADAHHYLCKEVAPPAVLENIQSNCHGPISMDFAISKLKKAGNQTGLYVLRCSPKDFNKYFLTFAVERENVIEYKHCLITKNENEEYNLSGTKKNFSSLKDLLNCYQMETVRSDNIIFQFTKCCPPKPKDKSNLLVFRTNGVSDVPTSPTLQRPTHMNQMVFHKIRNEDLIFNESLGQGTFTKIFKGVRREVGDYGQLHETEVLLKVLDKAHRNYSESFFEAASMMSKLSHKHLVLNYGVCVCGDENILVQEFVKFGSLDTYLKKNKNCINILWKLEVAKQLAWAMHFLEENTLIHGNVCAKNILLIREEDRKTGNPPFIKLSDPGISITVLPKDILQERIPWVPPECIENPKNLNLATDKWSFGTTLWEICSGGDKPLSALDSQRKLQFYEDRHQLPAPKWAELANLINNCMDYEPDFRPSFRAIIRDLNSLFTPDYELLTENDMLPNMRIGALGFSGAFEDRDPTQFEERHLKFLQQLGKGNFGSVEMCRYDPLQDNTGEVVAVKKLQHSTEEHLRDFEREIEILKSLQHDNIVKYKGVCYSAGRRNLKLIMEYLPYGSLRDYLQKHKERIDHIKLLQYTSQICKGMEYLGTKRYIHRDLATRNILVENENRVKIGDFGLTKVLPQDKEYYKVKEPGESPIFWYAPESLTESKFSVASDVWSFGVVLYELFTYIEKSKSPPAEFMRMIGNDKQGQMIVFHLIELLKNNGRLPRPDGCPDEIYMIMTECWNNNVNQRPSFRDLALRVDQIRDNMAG
# [5] = biological target: Tyrosine-protein kinase JAK2 (Homo sapiens) (UniProt O60674); conditions: at 1 µM
# [6] = biological target: T2, Tyrosine-protein kinase JAK3 (Homo sapiens) (UniProt P52333); conditions: at 0.1 µM
# T2 sequence (whole entry): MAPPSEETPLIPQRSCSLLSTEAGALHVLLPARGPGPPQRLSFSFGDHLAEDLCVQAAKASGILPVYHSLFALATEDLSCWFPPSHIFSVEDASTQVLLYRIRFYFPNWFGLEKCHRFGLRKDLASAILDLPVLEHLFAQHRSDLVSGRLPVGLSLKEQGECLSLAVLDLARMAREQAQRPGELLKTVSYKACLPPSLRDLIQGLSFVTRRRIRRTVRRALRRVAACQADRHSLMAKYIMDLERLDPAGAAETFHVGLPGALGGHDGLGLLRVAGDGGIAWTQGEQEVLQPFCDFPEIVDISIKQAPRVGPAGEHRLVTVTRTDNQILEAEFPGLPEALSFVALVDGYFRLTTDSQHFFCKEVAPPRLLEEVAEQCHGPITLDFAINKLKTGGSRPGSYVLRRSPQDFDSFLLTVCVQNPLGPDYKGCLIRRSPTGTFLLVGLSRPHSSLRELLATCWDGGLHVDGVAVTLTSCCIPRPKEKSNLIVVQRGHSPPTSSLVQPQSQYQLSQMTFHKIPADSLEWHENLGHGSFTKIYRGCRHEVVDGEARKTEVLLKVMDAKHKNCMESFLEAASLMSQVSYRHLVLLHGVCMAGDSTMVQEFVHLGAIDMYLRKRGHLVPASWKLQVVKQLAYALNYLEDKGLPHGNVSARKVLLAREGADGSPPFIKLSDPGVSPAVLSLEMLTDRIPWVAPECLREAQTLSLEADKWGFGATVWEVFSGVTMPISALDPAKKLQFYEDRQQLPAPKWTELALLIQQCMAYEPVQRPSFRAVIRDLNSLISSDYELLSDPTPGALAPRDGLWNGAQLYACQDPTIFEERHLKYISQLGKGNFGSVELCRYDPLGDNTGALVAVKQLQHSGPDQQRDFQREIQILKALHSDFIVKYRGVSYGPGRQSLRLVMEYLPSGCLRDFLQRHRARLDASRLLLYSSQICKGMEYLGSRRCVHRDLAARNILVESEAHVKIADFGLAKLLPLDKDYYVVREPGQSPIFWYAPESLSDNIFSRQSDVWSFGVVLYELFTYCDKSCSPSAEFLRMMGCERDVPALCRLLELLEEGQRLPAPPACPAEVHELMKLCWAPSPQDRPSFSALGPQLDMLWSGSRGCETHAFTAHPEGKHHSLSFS
# [7] = biological target: T2, Tyrosine-protein kinase JAK3 (Homo sapiens); conditions: at 1 µM
# [8] = biological target: Vascular endothelial growth factor receptor 2 (Homo sapiens) (UniProt P35968); conditions: at 0.1 µM
# Chain of Vascular endothelial growth factor receptor 2 (Homo sapiens) (P35968 whole entry): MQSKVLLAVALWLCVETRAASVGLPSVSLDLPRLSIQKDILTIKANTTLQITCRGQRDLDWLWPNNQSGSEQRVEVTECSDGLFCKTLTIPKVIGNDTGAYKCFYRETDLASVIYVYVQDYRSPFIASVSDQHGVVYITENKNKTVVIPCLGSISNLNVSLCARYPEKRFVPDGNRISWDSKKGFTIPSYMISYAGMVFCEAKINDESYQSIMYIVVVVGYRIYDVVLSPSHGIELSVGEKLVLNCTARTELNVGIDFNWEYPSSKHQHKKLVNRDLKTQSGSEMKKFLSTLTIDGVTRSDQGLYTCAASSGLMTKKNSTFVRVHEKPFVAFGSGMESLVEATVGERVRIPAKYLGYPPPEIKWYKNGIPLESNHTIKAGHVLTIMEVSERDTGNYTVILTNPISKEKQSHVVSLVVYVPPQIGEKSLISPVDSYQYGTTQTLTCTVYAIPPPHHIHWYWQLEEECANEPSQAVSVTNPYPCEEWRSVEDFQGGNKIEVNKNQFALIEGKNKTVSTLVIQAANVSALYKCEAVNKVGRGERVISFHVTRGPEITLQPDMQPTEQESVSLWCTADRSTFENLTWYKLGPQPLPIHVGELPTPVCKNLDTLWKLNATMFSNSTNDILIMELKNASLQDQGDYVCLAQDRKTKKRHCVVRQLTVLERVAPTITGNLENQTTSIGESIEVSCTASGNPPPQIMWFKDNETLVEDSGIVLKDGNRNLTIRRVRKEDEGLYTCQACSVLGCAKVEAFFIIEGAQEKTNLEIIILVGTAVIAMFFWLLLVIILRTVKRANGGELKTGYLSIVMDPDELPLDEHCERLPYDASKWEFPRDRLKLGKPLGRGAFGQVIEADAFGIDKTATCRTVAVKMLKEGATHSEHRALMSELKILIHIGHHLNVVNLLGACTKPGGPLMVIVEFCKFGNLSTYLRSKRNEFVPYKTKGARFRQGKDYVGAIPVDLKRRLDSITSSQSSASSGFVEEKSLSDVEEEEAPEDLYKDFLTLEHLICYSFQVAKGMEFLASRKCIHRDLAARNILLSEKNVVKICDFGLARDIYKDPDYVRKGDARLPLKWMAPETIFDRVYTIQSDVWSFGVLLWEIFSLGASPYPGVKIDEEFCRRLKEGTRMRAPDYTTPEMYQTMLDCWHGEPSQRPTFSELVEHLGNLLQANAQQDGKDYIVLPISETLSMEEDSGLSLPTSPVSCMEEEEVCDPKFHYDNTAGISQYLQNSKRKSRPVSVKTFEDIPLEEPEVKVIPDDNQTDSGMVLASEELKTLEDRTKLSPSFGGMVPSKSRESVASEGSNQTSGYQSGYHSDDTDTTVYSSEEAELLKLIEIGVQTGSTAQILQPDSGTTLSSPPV
# [9] = biological target: Vascular endothelial growth factor receptor 2 (Homo sapiens) (UniProt P35968); conditions: at 1 µM
# [10] = biological target: Mast/stem cell growth factor receptor Kit (Homo sapiens) (UniProt P10721); conditions: at 0.1 µM;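 further: values are mean inhibition of KIT, from the GSK PKIS dataset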
# Chain of Mast/stem cell growth factor receptor Kit (Homo sapiens) (P10721 whole entry): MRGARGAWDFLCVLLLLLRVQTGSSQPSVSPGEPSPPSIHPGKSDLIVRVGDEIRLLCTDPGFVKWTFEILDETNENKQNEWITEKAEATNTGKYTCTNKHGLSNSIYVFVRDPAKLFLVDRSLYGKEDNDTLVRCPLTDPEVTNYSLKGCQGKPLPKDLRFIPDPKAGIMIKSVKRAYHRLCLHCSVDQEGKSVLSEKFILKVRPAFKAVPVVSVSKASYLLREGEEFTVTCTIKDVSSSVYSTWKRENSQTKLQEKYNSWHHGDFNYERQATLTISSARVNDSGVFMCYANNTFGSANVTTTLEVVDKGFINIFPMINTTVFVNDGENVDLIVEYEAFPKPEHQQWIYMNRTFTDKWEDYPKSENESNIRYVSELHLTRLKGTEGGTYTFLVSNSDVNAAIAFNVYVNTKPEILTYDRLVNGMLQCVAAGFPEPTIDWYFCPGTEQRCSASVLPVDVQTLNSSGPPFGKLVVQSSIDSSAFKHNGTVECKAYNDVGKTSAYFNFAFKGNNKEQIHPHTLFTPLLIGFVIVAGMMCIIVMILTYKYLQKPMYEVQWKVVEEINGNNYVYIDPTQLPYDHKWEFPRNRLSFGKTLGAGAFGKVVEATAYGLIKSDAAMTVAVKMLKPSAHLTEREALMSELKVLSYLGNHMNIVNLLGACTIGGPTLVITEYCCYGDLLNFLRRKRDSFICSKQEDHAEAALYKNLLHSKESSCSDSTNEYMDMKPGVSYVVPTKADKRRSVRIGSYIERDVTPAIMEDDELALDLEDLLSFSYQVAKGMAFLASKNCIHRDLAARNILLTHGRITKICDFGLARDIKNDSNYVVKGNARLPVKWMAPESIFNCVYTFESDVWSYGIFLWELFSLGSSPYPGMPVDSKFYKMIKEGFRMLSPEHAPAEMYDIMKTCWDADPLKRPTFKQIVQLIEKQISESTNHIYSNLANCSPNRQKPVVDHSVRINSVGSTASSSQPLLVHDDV
SMILES,inhibition [1],inhibition [2],inhibition [3],inhibition [4],inhibition [5],inhibition [6],inhibition [7],inhibition [8],inhibition [9],inhibition [10]
Cc1ccc2c(-c3ccnc(Nc4ccccc4)n3)c(-c3ccc(F)cc3)nn2n1,2.3%,3.23%,-5.84%,1.55%,2.93%,-0.48%,2.61%,21%,64%,23.8%
COc1ccc(-c2cc3c(N)ncnc3o2)cc1,0.68%,-0.12%,7.71%,-0.86%,3.1%,-0.88%,0.39%,0.19%,2.97%,-0.07%
CCN(CC)S(=O)(=O)c1ccc(OC)c(Nc2ncc(-c3ccccc3)o2)c1,2.62%,1.87%,0.33%,0.36%,1.73%,-0.47%,2.16%,31.3%,68%,33.5%
COC(=O)c1sc(-n2cnc3cc(OC)c(OC)cc32)cc1OCc1ccccc1C(F)(F)F,1.09%,3.38%,-0.23%,0.91%,5.28%,0.11%,10.7%,15.2%,49.6%,2.41%
CCNC(=O)O[C@H]1CN[C@H](C#Cc2cc3ncnc(Nc4ccc(OCc5cccc(F)c5)c(Cl)c4)c3s2)C1,1.96%,7.02%,-0.58%,3.47%,2.64%,-1.24%,1.79%,6.2%,4.4%,4.29%
CS(=O)(=O)CCNCc1coc(-c2ccc3ncnc(Nc4ccc(OCc5ccccc5)cc4)c3c2)c1,1.57%,-1.63%,0.69%,1.12%,1.93%,-1.53%,0.54%,4.63%,7.45%,-0.21%
COc1ccc(-c2nn3ncccc3c2-c2ccnc(Nc3ccc4c(c3)OCCO4)n2)cc1,0.71%,1.48%,1.48%,-0.19%,-0.78%,-1.66%,-0.04%,11.3%,64%,40.5%
CCOc1ccc2c(-c3ccnc(Nc4cccc(C(F)(F)F)c4)n3)cnn2n1,4.47%,1.9%,5.28%,0.91%,0.53%,-1.95%,-0.21%,4.26%,7.57%,3.18%
Fc1ccc(-c2nn3ccccc3c2-c2ccncc2)cc1,1.56%,0.87%,-0.62%,0.36%,1.23%,-0.48%,0.18%,3.84%,9.61%,1.23%
CNC(=O)c1cccc(C#Cc2cncnc2Nc2ccc(OCc3cccc(F)c3)c(Cl)c2)c1,-0.18%,-1.06%,7.9%,0.28%,1.34%,-1.04%,1.79%,1.34%,3.79%,2.56%
Nc1nc(-c2ccc(F)cc2)c(-c2ccc3ncccc3n2)s1,2.71%,2.95%,6.76%,2.05%,4.07%,-0.98%,1.8%,33.2%,71.1%,3.28%
CNC(=O)c1cncc(/C=C/c2ccccc2Cl)c1,2.43%,1.61%,10.6%,0.26%,1.2%,1.51%,2.32%,0.94%,8.36%,0.25%
CC(=O)Nc1cccc(C#Cc2cncnc2Nc2ccc(OCc3cccc(F)c3)c(Cl)c2)c1,2.79%,6.03%,3.66%,4.37%,6.59%,0.59%,4.13%,9.03%,12.6%,1.83%
COc1ccc(CNC(=O)c2ccc(-c3cc(-c4nnc(C)o4)ccc3C)cc2)cc1,2.72%,7.51%,19.9%,1.15%,1.48%,1.7%,3%,5.17%,9.11%,2.42%
CCc1nn2ncccc2c1-c1ccnc(NC2CC2)n1,1.59%,1.35%,0.58%,0.9%,1.59%,-2.87%,-0.27%,3.91%,5.8%,3.6%
O=C(O[C@H]1CN[C@H](C#Cc2cc3ncnc(Nc4ccc(Cc5ccccc5)cc4)c3s2)C1)N1CCOCC1,0.7%,0.98%,1.8%,-0.09%,-0.66%,-2.28%,-1.16%,-0.84%,5.75%,2.78%
COc1cc2c(cc1Nc1nc(Nc3ccsc3C(N)=O)c3cc[nH]c3n1)N(C(=O)CN(C)C)CCC2(C)C,3.88%,4.13%,2.78%,0.97%,0.03%,0.41%,1.42%,8.34%,14.1%,18.8%
COc1cc(N2CCN(C(C)C)CC2)ccc1Nc1nc(Nc2ccc(F)cc2C(N)=O)c2cc[nH]c2n1,5.47%,3.68%,2.03%,2.05%,2.59%,0.12%,11.6%,4.96%,15.3%,-0.57%
CN(C)CCOc1ccc(-c2nc(-c3ccncc3)c(-c3ccc4c(c3)CC/C4=N\O)[nH]2)cc1,1.79%,3.43%,1.76%,1.76%,1.36%,-1.43%,0.64%,3.5%,5.84%,4.23%
COc1ccc2[nH]c3c4[nH]c5ccc(OC)cc5c4c4c(c3c2c1)C(=O)NC4=O,6.11%,0.96%,5.89%,-0.61%,-1.31%,-1.14%,12.8%,42.5%,68.3%,31.3%

SMILES,inhibition [1],inhibition [2],inhibition [3],inhibition [4],inhibition [5],inhibition [6],inhibition [7],inhibition [8],inhibition [9],inhibition [10]
c1ccc(COc2ccc(Nc3ncnc4ccc(-c5ccco5)cc34)cc2)cc1,0.76%,4%,2.21%,0.1%,-0.74%,-2.56%,-0.1%,0.23%,-0.38%,0.2%
CCn1c(-c2nonc2N)nc2ccccc21,0.89%,5.98%,-0.06%,1.96%,1.39%,-0.66%,1.16%,3.69%,4.29%,3.84%
CC(=O)NCc1cccc(C#Cc2cncnc2Nc2ccc(OCc3cccc(F)c3)c(Cl)c2)c1,0.81%,0.65%,4.76%,-0.2%,-3%,-0.21%,4.46%,0.67%,8.91%,-1.01%
Fc1ccc(-c2nn3ncccc3c2-c2ccnc(Nc3ccc4c(c3)OCCO4)n2)cc1,0.31%,3.02%,2.04%,0.34%,1.88%,-0.15%,-1.41%,30.6%,75.5%,60.7%
CCN1CCC(CC(=O)Nc2n[nH]c3nnc(-c4cccc(F)c4F)cc23)CC1,1.3%,3.38%,4.71%,0.88%,0.1%,-2.12%,1.45%,0.77%,4.46%,0.04%
CC(C)(CO)CNC(=O)c1ccc2c(c1)/C(=N/Nc1ccc(S(N)(=O)=O)cc1)C(=O)N2,1.2%,1.29%,2.13%,-1.03%,1.02%,-0.67%,13.5%,9.03%,56%,-4.53%
COc1ccc(-c2oc3ncnc(N)c3c2-c2ccc(NC(=O)Nc3cc(C(F)(F)F)ccc3F)cc2)cc1,40.8%,14.6%,43.3%,2.04%,14.4%,1.04%,3.12%,75.4%,73.7%,37.9%
NC(=O)c1sc(-n2cnc3ccc(C(F)(F)F)cc32)cc1OCc1ccccc1Br,-0.19%,3.49%,10.6%,1.84%,3.26%,-1.41%,0.92%,6.34%,7.31%,5.23%
CCn1c(-c2nonc2N)nc2c(C#CC(C)(C)O)ncc(OC3CCNCC3)c21,2.09%,3.54%,3.51%,1.5%,2.39%,-2.24%,-1.24%,27.1%,76.1%,2.24%
COc1cc2ncn(-c3cc(OCc4ccccc4C(F)(F)F)c(C(=O)N(C)C)s3)c2cc1OC,1.76%,-1.58%,8.12%,0.32%,-0.19%,-0.48%,14.7%,6.67%,27.5%,0.26%
NS(=O)(=O)c1ccc(N/N=C2\C(=O)Nc3ccc4ncccc4c32)cc1,18.5%,2.63%,17.3%,1.52%,22.4%,14.2%,67.7%,61.6%,88.6%,63.8%
[O-][S+]1CCN(Cc2ccc(-c3ccc4ncnc(Nc5ccc(OCc6cccc(F)c6)c(Cl)c5)c4c3)o2)CC1,2.41%,6.24%,9.08%,1.51%,1.04%,-1.66%,-0.12%,5.24%,7.82%,4.47%
N#Cc1c(NC(=O)c2ccc(F)cc2)sc2c1CCCC2,0.63%,1.63%,6.11%,-0.41%,0.9%,0.53%,2.52%,4.31%,6.96%,6.24%
CN1CCC(n2cnc(-c3ccc(F)cc3)c2-c2ccnc(Nc3ccccc3)n2)CC1,1.68%,1.51%,8.4%,0.27%,0.26%,-0.54%,1.46%,4.35%,12.4%,2.33%
c1cc(-c2cnn3nc(N4CCOCC4)ccc23)nc(NC2CC2)n1,3.22%,0.54%,-6.96%,2.21%,1.85%,-1.14%,-0.05%,12.9%,48%,6.83%
COc1ccc(-c2cc(-c3c[nH]nc3-c3ccccn3)ccn2)cc1,2.05%,4.74%,7.4%,1.59%,4.19%,-1.18%,-0.62%,12.7%,48%,5.05%
CN1CCC(n2cnc(-c3ccc(F)cc3)c2-c2ccnc(N)n2)CC1,6.65%,1.99%,8.12%,0.06%,0.49%,-0.36%,-2.05%,3.28%,10.8%,1.87%
COc1ccc2c(-c3ccnc(Nc4cccc(OC(F)(F)F)c4)n3)cnn2n1,2.38%,4.66%,13%,1.65%,10.9%,-0.93%,2.75%,6.22%,14.8%,10.7%
COc1cc(/C=N/Nc2ncnc3[nH]ncc23)ccc1O,7.65%,8.12%,9.29%,1.72%,4.07%,-1.64%,2.59%,10.3%,45.6%,11.4%
